Measurements taken from article PMC12864922, “TDP-43 directly inhibits mRNA accumulation in neurites through modulation of mRNA stability”.
Whole data set: some 9,900 sequences, median “r (bound/input frequency ratio)” near 0.7, cut for the highest 2% near 6.5. The sample holds the highest values, similar sequences and a random draw of the others, so the mix is not that of the screen.

B1: ENSMUSG00000031028.612|Tub|38:42 (ssRNA)
RNA: GGGAGUUCUACAGUCCGACGAUCGCUUCGAUAUCCGCAUGCUAUGAGCAGCUAGAGCAUUUGAGCAACCCAUGUAAUCUUACACAUUCCCUCCCUGUAAGAAGGCCUGUCAGAGCUUGCUGUAGGAGUUAGGGUAAAUGAAAGUUAGUCCUGGCUCUCAUCACCACCUUUCCUAGCUCAUCACUGUGCCUUCUUUCUUCCCUAAGAAAGACAAUGCACCCCUCUCUUCUGUUCUCCUGCCCCUUCGCCCCCACUGAGGUCCAGGUAGAGCAGAUGAGGCUGAAAUGUAGAGUGUUCUAUAGAGCUCUUGCGGUCGCACUAGUGUGGAAUUCUCGGGUGUCAAGG
B2: ENSMUSG00000043670.77|Diras1|85:90 (ssRNA)
RNA: GGGAGUUCUACAGUCCGACGAUCGCUUCGAUAUCCGCAUGCUAGGAUCUGAAAACAGGGACCUGGCUAAGGAACUGCUCAUCCCAGUCAGGCCCAGAGAGGUUACCUUGCCUCUCCAUCUCUGUCCCACACACCCCAGCCAUGCCCACUGUCCCUGUCCCUCACAUUCUAUCACUGUGACCUCUGGGGAGUGCCCAUUGACCUCAUCUUCCUUCACUAAUAUCUUAUUUCUUUCACCUGAUCCUGUCCUUUCCCCGUGACCUCUGACCUGUGGCCUUCCCUGGGUCCAGAACACCCCUGUCCUCUCUUGCGGUCGCACUAGUGUGGAAUUCUCGGGUGUCAAGG
B3: ENSMUSG00000090935.47|Synj2bp (ssRNA)
RNA: GGGAGUUCUACAGUCCGACGAUCGCUUCGAUAUCCGCAUGCUAGCGGGAUGUGCUGUGUCCCUGAGAGUACAGCACAGGGUAGGUAUUACCUGCACCUGGAUAUGGGACAGUAGGCUUUUACACUGUUCUUGUGAAUAGGUUUGUAAGCUUCAAAGUCUGCUUUACUUUAUCUUCUGUUAUGAUUGCCUUUGUCAGCAUAGGCAGGAGUCCUUUAGGAUUUCUGCCUAUCAGUAAAAGAAGUAUGUAACCCAAGUUCUACCUUCAGUGGAUUAAAGUUUCAUUAAGUGAAAAUGGAAAGAAAGCUCUUGCGGUCGCACUAGUGUGGAAUUCUCGGGUGUCAAGG
B4: ENSMUSG00000058297.314|Spock2 (ssRNA)
RNA: GGGAGUUCUACAGUCCGACGAUCGCUUCGAUAUCCGCAUGCUAGCUGAGGCUUCCAGGACAAAGCCCCAGUCUGGCUCUCCCCCAGCCUCUCAGGGGCACUGGCUGGUCACAUCCACUGAGUAUUGAUCGGUUGGACUUUAGGGAAGAGCCUCCUCCUUCCCAUUCCUUUCUGCCACCCUGGAAUGGCCACCUUAAUCGUCAUCUCCUCGGGGGGAAUACGGAAAUGUCACCAAGCUCCAUAAAGUGCUUCUCAUUCCACGACACAGUUCUGACUCUCCGGGUGACUGUCACCUGCUCCCAUCCUCUUGCGGUCGCACUAGUGUGGAAUUCUCGGGUGUCAAGG
B5: ENSMUSG00000031028.648|Tub (ssRNA)
RNA: GGGAGUUCUACAGUCCGACGAUCGCUUCGAUAUCCGCAUGCUACCAGGUAGAGCAGAUGAGGCUGAAAUGUAGAGUGUUCUAUAGAGCAUCUCAGUAGCAUAGAAGGAGAAGCCCAGCUCCAACCUCCUGGACCCCAUACUGGUGACCAGCUUGGUGAGGACAGGCAAAAUUUCUCUAGCUGAGAGCACACUUAGCCAGUUUUCACGCCUAGAACAUAUAUGUCGAUUUGCACAUGAUUGUCUUUUCCUAUUUUGGAGUGGUCAGACAUUUUAUUUUUGUUCAAAAUUAUCUGGAGUUUUAGACUCUUGCGGUCGCACUAGUGUGGAAUUCUCGGGUGUCAAGG
B6: ENSMUSG00000032194.138|Kank2 (ssRNA)
RNA: GGGAGUUCUACAGUCCGACGAUCGCUUCGAUAUCCGCAUGCUAUGACUUGGAAAUGACCAACUUACAAGAAGUUAUGCUGACCUCCCUGUUCCCCACGGGGAGUGCUUGGCAGAGGAGACUACUUCUAGAAAUACUUUCAGACCUACAGACAAAAAAGAAAAAAGGCCAUUCCGGAGUGACUCCCAGCAUCACAGCCCAGAACCUCCUCCUCAAAGGAGAGUAAACAGAGACUGUGAUACUGACCAAGUACAGGCGCUCGCUAUGAAGCCCAUAUGUUCCUGAUUAAGAGCUGGCUGGCCUCACUCUUGCGGUCGCACUAGUGUGGAAUUCUCGGGUGUCAAGG
B7: ENSMUSG00000061578.1543|Ksr2 (ssRNA)
RNA: GGGAGUUCUACAGUCCGACGAUCGCUUCGAUAUCCGCAUGCUACACUAUGUAUAUUUGUAUAGAUCAUUUAUAAAGUUUUCUACACUUCUCAAAAAAAAAAAUAUUUCUAACCUUGGCUGUUGGACAGUCUGUGAGCCUGUGAGCCGGCAAGCCUGUUGUUUCUUGUGUUUAGUGCAAUGUUAGUGAGAAUCCAGUGUCUGAGUUAUUAAUGCCAAUAAAGAAUUUGAGAAUUACUGCAUCCGCUGCUGUCACUCCAGGUCAGAACUCUGCUGUUGUCUGUUGGAUGGAAGGAAGCUCCAGAGCUCUUGCGGUCGCACUAGUGUGGAAUUCUCGGGUGUCAAGG
B8: ENSMUSG00000058297.242|Spock2 (ssRNA)
RNA: GGGAGUUCUACAGUCCGACGAUCGCUUCGAUAUCCGCAUGCUAAGGGGACCACACUGAGCAGCUAGGCCCUGAUGCCAUGCCUCAGCACGCCCUCAGACCUCCAGGCCGGGUGGAAGGGGCUUUUACCCAGAUGUCCUGUGGGGUUUUGUGUGUCUAUUGCUCCCCACUUCCCCCUCUCAAAGGAAAUUUCCUUGAUAUAUUUGAUGAAGAAUUCCUUACCUGGGCCUCUGAUACCCUUUGGUACGCGUACGUGUGUGUGGCGCGUAUACGUGUGUGUGUGUGUGUGUGUGUGUGUGUGUGUGCUCUUGCGGUCGCACUAGUGUGGAAUUCUCGGGUGUCAAGG
B9: ENSMUSG00000058297.244|Spock2 (ssRNA)
RNA: GGGAGUUCUACAGUCCGACGAUCGCUUCGAUAUCCGCAUGCUAUGAGCAGCUAGGCCCUGAUGCCAUGCCUCAGCACGCCCUCAGACCUCCAGGCCGGGUGGAAGGGGCUUUUACCCAGAUGUCCUGUGGGGUUUUGUGUGUCUAUUGCUCCCCACUUCCCCCUCUCAAAGGAAAUUUCCUUGAUAUAUUUGAUGAAGAAUUCCUUACCUGGGCCUCUGAUACCCUUUGGUACGCGUACGUGUGUGUGGCGCGUAUACGUGUGUGUGUGUGUGUGUGUGUGUGUGUGUGUGUGUGUGUGUGAGCUCUUGCGGUCGCACUAGUGUGGAAUUCUCGGGUGUCAAGG
B10: ENSMUSG00000058297.239|Spock2 (ssRNA)
RNA: GGGAGUUCUACAGUCCGACGAUCGCUUCGAUAUCCGCAUGCUAGAACGGUGUAUCUAUCAGAGGGGACCACACUGAGCAGCUAGGCCCUGAUGCCAUGCCUCAGCACGCCCUCAGACCUCCAGGCCGGGUGGAAGGGGCUUUUACCCAGAUGUCCUGUGGGGUUUUGUGUGUCUAUUGCUCCCCACUUCCCCCUCUCAAAGGAAAUUUCCUUGAUAUAUUUGAUGAAGAAUUCCUUACCUGGGCCUCUGAUACCCUUUGGUACGCGUACGUGUGUGUGGCGCGUAUACGUGUGUGUGUGUGUGCUCUUGCGGUCGCACUAGUGUGGAAUUCUCGGGUGUCAAGG
B11: ENSMUSG00000058297.242|Spock2|105:111;209:217;228:260 (ssRNA)
RNA: GGGAGUUCUACAGUCCGACGAUCGCUUCGAUAUCCGCAUGCUAAGGGGACCACACUGAGCAGCUAGGCCCUGAUGCCAUGCCUCAGCACGCCCUCAGACCUCCAGGCCGGGUGGAAGGGGCUUUUACCCAGAUGUCCUGUGGGGUUUACACACACUAUUGCUCCCCACUUCCCCCUCUCAAAGGAAAUUUCCUUGAUAUAUUUGAUGAAGAAUUCCUUACCUGGGCCUCUGAUACCCUUUGGUACGCGUACCACACACACGCGCGUAUACCACACACACACACACACACACACACACACACACCUCUUGCGGUCGCACUAGUGUGGAAUUCUCGGGUGUCAAGG
B12: ENSMUSG00000058297.246|Spock2 (ssRNA)
RNA: GGGAGUUCUACAGUCCGACGAUCGCUUCGAUAUCCGCAUGCUACCCUGAUGCCAUGCCUCAGCACGCCCUCAGACCUCCAGGCCGGGUGGAAGGGGCUUUUACCCAGAUGUCCUGUGGGGUUUUGUGUGUCUAUUGCUCCCCACUUCCCCCUCUCAAAGGAAAUUUCCUUGAUAUAUUUGAUGAAGAAUUCCUUACCUGGGCCUCUGAUACCCUUUGGUACGCGUACGUGUGUGUGGCGCGUAUACGUGUGUGUGUGUGUGUGUGUGUGUGUGUGUGUGUGUGUGUGUGAGAGAGAGAGAGAGCUCUUGCGGUCGCACUAGUGUGGAAUUCUCGGGUGUCAAGG
B13: ENSMUSG00000058297.245|Spock2 (ssRNA)
RNA: GGGAGUUCUACAGUCCGACGAUCGCUUCGAUAUCCGCAUGCUAGCUAGGCCCUGAUGCCAUGCCUCAGCACGCCCUCAGACCUCCAGGCCGGGUGGAAGGGGCUUUUACCCAGAUGUCCUGUGGGGUUUUGUGUGUCUAUUGCUCCCCACUUCCCCCUCUCAAAGGAAAUUUCCUUGAUAUAUUUGAUGAAGAAUUCCUUACCUGGGCCUCUGAUACCCUUUGGUACGCGUACGUGUGUGUGGCGCGUAUACGUGUGUGUGUGUGUGUGUGUGUGUGUGUGUGUGUGUGUGUGUGAGAGAGAGCUCUUGCGGUCGCACUAGUGUGGAAUUCUCGGGUGUCAAGG
B14: ENSMUSG00000058297.243|Spock2 (ssRNA)
RNA: GGGAGUUCUACAGUCCGACGAUCGCUUCGAUAUCCGCAUGCUACCACACUGAGCAGCUAGGCCCUGAUGCCAUGCCUCAGCACGCCCUCAGACCUCCAGGCCGGGUGGAAGGGGCUUUUACCCAGAUGUCCUGUGGGGUUUUGUGUGUCUAUUGCUCCCCACUUCCCCCUCUCAAAGGAAAUUUCCUUGAUAUAUUUGAUGAAGAAUUCCUUACCUGGGCCUCUGAUACCCUUUGGUACGCGUACGUGUGUGUGGCGCGUAUACGUGUGUGUGUGUGUGUGUGUGUGUGUGUGUGUGUGUGUGCUCUUGCGGUCGCACUAGUGUGGAAUUCUCGGGUGUCAAGG
B15: ENSMUSG00000058297.241|Spock2 (ssRNA)
RNA: GGGAGUUCUACAGUCCGACGAUCGCUUCGAUAUCCGCAUGCUAUAUCAGAGGGGACCACACUGAGCAGCUAGGCCCUGAUGCCAUGCCUCAGCACGCCCUCAGACCUCCAGGCCGGGUGGAAGGGGCUUUUACCCAGAUGUCCUGUGGGGUUUUGUGUGUCUAUUGCUCCCCACUUCCCCCUCUCAAAGGAAAUUUCCUUGAUAUAUUUGAUGAAGAAUUCCUUACCUGGGCCUCUGAUACCCUUUGGUACGCGUACGUGUGUGUGGCGCGUAUACGUGUGUGUGUGUGUGUGUGUGUGUGUGCUCUUGCGGUCGCACUAGUGUGGAAUUCUCGGGUGUCAAGG
B16: ENSMUSG00000058297.240|Spock2 (ssRNA)
RNA: GGGAGUUCUACAGUCCGACGAUCGCUUCGAUAUCCGCAUGCUAUGUAUCUAUCAGAGGGGACCACACUGAGCAGCUAGGCCCUGAUGCCAUGCCUCAGCACGCCCUCAGACCUCCAGGCCGGGUGGAAGGGGCUUUUACCCAGAUGUCCUGUGGGGUUUUGUGUGUCUAUUGCUCCCCACUUCCCCCUCUCAAAGGAAAUUUCCUUGAUAUAUUUGAUGAAGAAUUCCUUACCUGGGCCUCUGAUACCCUUUGGUACGCGUACGUGUGUGUGGCGCGUAUACGUGUGUGUGUGUGUGUGUGUGCUCUUGCGGUCGCACUAGUGUGGAAUUCUCGGGUGUCAAGG

These binders were tested against TDP-43 (Homo sapiens, UniProt Q13148 1-414) (assay: RNA Bind-n-Seq with designed 260-mer pool; 25 mM Tris-HCl, 150 mM KCl, 3 mM MgCl2, BSA (printed 500 mg/mL), 20 units/mL SUPERase IN; pH not stated; 500 nM RNA pool, 1 h, 4 C; TDP-43 5, 50, 500 nM; high values mean tight binding). Details: protein: recombinant; tags: SBP (GST cleaved off with PreScission; pGEX-GST-SBP).
Method in brief: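 Recombinant SBP-tagged TDP-43 at 5, 50 or 500 nM was captured on streptavidin beads, then incubated 1 h at 4 °C with 500 nM of an in vitro-transcribed 260-nt 3′ UTR oligo pool in 25 mM Tris-HCl, 150 mM KCl, 3 mM MgCl2, BSA and SUPERase IN. Bound RNA was washed, eluted with biotin, reverse transcribed, PCR-amplified and sequenced. Binding is R, each oligo's mapped-read-normalized abundance in the bound sample divided by its abundance in input. Duplicates used two independent protein batches.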

Chain of TDP-43 (Q13148 whole entry): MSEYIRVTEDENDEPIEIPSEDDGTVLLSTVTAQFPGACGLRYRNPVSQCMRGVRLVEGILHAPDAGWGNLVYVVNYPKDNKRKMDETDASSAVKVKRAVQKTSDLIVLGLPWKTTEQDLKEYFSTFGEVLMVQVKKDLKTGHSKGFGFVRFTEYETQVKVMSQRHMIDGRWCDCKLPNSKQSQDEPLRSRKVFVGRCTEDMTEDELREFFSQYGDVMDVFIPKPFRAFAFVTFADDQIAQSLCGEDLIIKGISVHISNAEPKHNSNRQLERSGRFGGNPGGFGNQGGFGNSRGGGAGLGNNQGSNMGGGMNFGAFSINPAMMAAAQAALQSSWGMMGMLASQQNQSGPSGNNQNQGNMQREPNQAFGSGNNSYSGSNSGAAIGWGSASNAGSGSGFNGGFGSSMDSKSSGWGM

Binder	binding signal
B1	1.48 R (bound/input frequency ratio)
B2	2.44 R (bound/input frequency ratio)
B3	1.42 R (bound/input frequency ratio)
B4	1.1 R (bound/input frequency ratio)
B5	0.252 R (bound/input frequency ratio)
B6	0.253 R (bound/input frequency ratio)
B7	0.902 R (bound/input frequency ratio)
B8	6.94 R (bound/input frequency ratio)
B9	3.2 R (bound/input frequency ratio)
B10	3.69 R (bound/input frequency ratio)
B11	4.83 R (bound/input frequency ratio)
B12	2.94 R (bound/input frequency ratio)
B13	9.24 R (bound/input frequency ratio)
B14	6.55 R (bound/input frequency ratio)
B15	6.46 R (bound/input frequency ratio)
B16	5.45 R (bound/input frequency ratio)
